The whole screen tested about 2,200 compounds, of which about 1,300 (59%) were called active. How the calls were made is not given here. So high a share suggests a set chosen from earlier hits. A selection follows. Results with a measured potency or affinity are listed apart.
Experiment: THP-1 cell cytotoxicity, dose response, cytotoxicity control for Salmonella PhoP regulon inhibitors, S. typhimurium screen hits (AID 2253)
Details: THP-1 viability, CellTiter-Glo luminescence, 72 h; series mostly up to 50 µM

| SMILES | outcome |
| --- | --- |
| O=C1c2ccccc2C(=O)N1CCCc1nc(-c2ccccn2)no1 | inactive |
| O=C1c2ccccc2C(=O)N1Cc1nc(-c2ccccn2)no1 | inactive |
| CCOc1cc(CNn2cnnc2)ccc1OCC(=O)NC1CCCCC1 | inactive |
| Cc1ccccc1OCC(=O)N/N=C/c1ccco1 | inactive |
| O=C(COC(=O)/C=C/c1ccco1)Nc1cccc([N+](=O)[O-])c1 | inactive |
| CCOC(=O)/C=C1\SCC(=O)N1CC(=O)NC1CCCCC1 | inactive |
| CCn1c(Cc2ccccc2)nnc1SCC(=O)Nc1ccc(S(N)(=O)=O)cc1 | inactive |
| Cc1cc(C)c(NC(=O)COc2ccccc2C(=O)Nc2ccc3c(c2)oc2ccccc23)c(C)c1 | inactive |
| N/C(=N\OC(=O)COc1ccc(Cl)cc1)c1cccnc1 | inactive |
| c1ccc(CCNc2nc3ccccc3s2)cc1 | inactive |
| Cc1ccc(C(=O)Oc2ccc(C(=O)COC(=O)c3cnccn3)cc2)cc1 | inactive |
| COc1ccc(/C=C/C(=O)NCCc2nc3ccccc3[nH]2)cc1 | inactive |
| Nc1nnc(SCc2ccc(F)cc2Cl)s1 | inactive |
| O=C(CSc1nnc(-c2cccnc2)o1)OC1CCCCC1 | inactive |
| C/C(=N/NC(=O)Cc1cccn1C)c1ccccc1 | inactive |
| Cc1oc(CC(C)C)c(CN)c1C(=O)O | inactive |
| CCCn1c(N)nc2ccccc21 | inactive |
| CCOc1ccccc1Nc1nc2ccccc2n2cnnc12 | inactive |
| Cn1c(-c2ccc(N)cc2)nc2ccccc21 | inactive |
| CCCNC(=O)CN(C1CCCCC1)S(C)(=O)=O | inactive |
| O=C(CSc1n[nH]c(=O)[nH]c1=O)N/N=C/c1ccccc1 | inactive |
| COc1cc([N+](=O)[O-])ccc1NC(=O)CN(C)C | inactive |
| CC1CCc2cc(F)cc3c(=O)c(C(=O)O)cn1c23 (stereo not drawn) | inactive |
| CCN1C(=O)N/C(=C/c2ccc(Sc3ccc(C)cc3)o2)C1=O | inactive |
| COc1nccnc1NS(=O)(=O)c1ccc(NC(=S)NC(=O)c2cccnc2)cc1 | inactive |
| O=C(Nc1cccnc1)c1cc(F)cc(F)c1 | inactive |

| SMILES | outcome |
| --- | --- |
| COc1nsnc1NS(=O)(=O)c1ccc(NC(=S)NC(=O)c2cccnc2)cc1 | inactive |
| COC(=O)Cc1ccc(NC(=S)N2CCN(c3ccc(F)cc3)CC2)cc1 | inactive |
| Cc1cccc(C(=O)NC(=S)Nc2ccc(N3CCOCC3)cc2)c1 | inactive |
| O=C(Nc1ccccc1)Oc1ccc[nH]c1=O | inactive |
| CCCOc1ccc(C(=O)N2CCCC2C(=O)O)cc1 (stereo not drawn) | inactive |
| CC(C)Nc1cc(C(F)(F)F)nc(-c2ccccn2)n1 | inactive |
| O=C(Nc1ccccn1)NC1CCCCC1 | inactive |
| O=C(Nc1ccsc1C(=O)NC1CCCCC1)c1ccccc1 | inactive |
| COc1ccccc1NCCC(=O)OCC(=O)NC1CCCCCC1 | inactive |
| C/C(=N\NC(=O)c1ccccc1)c1ccc2c(c1)OCO2 | inactive |
| O=S(=O)(c1ccc(NC(=S)Nc2ccc3c(c2)OCO3)cc1)N1CCOCC1 | inactive |
| COc1ccc(-c2cc(C(=O)Nc3ccc(S(=O)(=O)Nc4ncccn4)cc3)c3ccccc3n2)cc1 | inactive |
| O=C(Nc1nccs1)c1cc(-c2ccco2)nc2ccccc12 | inactive |
| N#CCCN(C(=O)CN1C(=O)NC2(CCCC2)C1=O)c1ccccc1F | inactive |
| O=C(CSc1nnc(Cc2ccccc2)o1)NCCc1ccccc1 | inactive |
| c1ccc(CSc2nnc(-c3ccncc3)o2)cc1 | inactive |
| O=C(NCCc1ccccc1)c1ccc2nc(-c3ccco3)c(-c3ccco3)nc2c1 | inactive |
| CCn1cc(C(=O)O)c(=O)c2cc(F)c(N3CCN(C(=S)NC(=O)c4cccc(F)c4)CC3)cc21 | inactive |
| Cc1ccc(C(=O)c2ccccc2C(=O)O)c(O)c1 | inactive |
| Cc1cc(C)cc(-n2c(C)cc(C=C(C#N)C#N)c2C)c1 | inactive |
| CCN(c1ccc(OCC(=O)OCC(=O)Nc2ccc(F)c(F)c2F)cc1)S(=O)(=O)c1ccccc1 | inactive |
| NC1CCN(c2nc3c(cc2F)c(=O)c(C(=O)O)cn3-c2ccc(F)cc2F)C1 (stereo not drawn) | inactive |
| CCOC(=O)C1=C(C)NC(=S)NC1c1ccc(OC(=O)c2ccco2)cc1 (stereo not drawn) | inactive |
| CCNC(=O)NC1(C(=O)Nc2ccc3c(c2)OCCO3)CCCCC1 | inactive |
| O=C(Nc1nc2ccc(SC(F)F)cc2s1)c1ccc2c(c1)S(=O)(=O)c1ccccc1C2=O | inactive |
| Cc1nn(C)c(C)c1S(=O)(=O)N1CCC(C(=O)NC2CCCCC2)CC1 | inactive |

| SMILES | outcome |
| --- | --- |
| Cc1cccc(N2CCN(CC(=O)Nc3nccs3)CC2)c1C | inactive |
| O=c1cc(Cc2ccccc2)[nH]c(=S)[nH]1 | inactive |
| CC1CCc2c(N3CCC(O)CC3)c(F)cc3c(=O)c(C(=O)O)cn1c23 (stereo not drawn) | inactive |
| CC1(C)CC(=O)C=C(Nc2ccc(Br)cn2)C1 | inactive |
| Cc1nn(CCOc2ccccc2)c(=O)n1-c1ccc(F)cc1 | inactive |
| CCCn1c(NCCO)nc2ccccc21 | inactive |
| CCCn1c(/N=C/c2ccc3c(c2)OCO3)nc2ccccc21 | inactive |
| CC(Cl)C(=O)NNc1cccc(Cl)n1 (stereo not drawn) | inactive |
| S=c1nc(C2CCCCC2)[nH][nH]1 | inactive |
| Cc1cc(C)n2c(SCC(=O)NCc3ccco3)nnc2n1 | inactive |
| COc1ccc(C(=O)C(CO)Oc2ccccc2OC)cc1OC (stereo not drawn) | inactive |
| CCS(=O)(=O)Nc1cc(C(=O)OC)ccc1C(=O)OC | inactive |
| CCCCOC(=O)CSc1nc2c(c(=O)[nH]c(=O)n2C)n1C/C=C(\C)Cl | inactive |
| Cc1ccc(NC(=O)c2ccccc2)s1 | inactive |
| Cc1cc(C(=O)NCc2cccs2)cs1 | inactive |
| Brc1cccc(CNCc2cccs2)c1 | inactive |
| CCN(CC)Cc1c[nH]c2c(C(=O)OC)cccc12 | inactive |
| COCCn1c(-c2ccccc2F)n[nH]c1=S | inactive |
| CN1CCCC(OC(=O)c2ccc3c(c2)OCCO3)C1 (stereo not drawn) | inactive |
| O=C(CCN1CCCCC1)NCC1OCCc2ccccc21 (stereo not drawn) | inactive |
| O=C(CCNS(=O)(=O)c1cccc2nsnc12)Nc1ccc2c(c1)OCCO2 | inactive |
| S=c1[nH]nc(Cc2cccc3ccccc23)o1 | inactive |
| c1coc(CNc2c3c(nc4ncnn24)CCCC3)c1 | inactive |
| CCN1CCN(C(=O)c2ccc(COc3ccc(Cl)cc3)o2)CC1 | inactive |
| CCOc1ccc(/C=N/O)cc1 | inactive |
| CCOc1ccc(CCNC(=O)c2cc3sc(Cl)cc3n2C)cc1OCC | inactive |

Source: PubChem BioAssay AID2253 (Southern Research Specialized Biocontainment Screening …, 2010)
